SMILES strings stand for the structures. Records with an inconclusive call do not appear. Activity calls are given as the source filed them. The call rests on the fitted dose curve; in most records, active means well fitted cell-killing curve with a large enough effect; inconclusive means small, poorly fitted or top-dose-only effect, or effect the other way; inactive means no such curve, though single readings can be large or run the other way.
Potency means the concentration at half of the fitted maximal effect.

The nature of the test: Quantitative High-Throughput drug screen in 47 multiple myeloma cell lines against the NCATS MIPE library collection: H1112_PLB cell viability assay (AID 1918967; further: nearly all actives have a fitted effect of over 30% in size). As to conditions: H1112 myeloma cells viability, ATP luminescence, 48 h; series mostly up to 45.8 µM. The source says: PI: Beverly A. Mock Ph.D.
Laboratory of Cancer Biology and Genetics,
Center for Cancer Research, National Cancer Institute,
National Institute of Health, Bethesda, Maryland
Drug resistance and disease progression are common in multiple myeloma (MM) patients, underscoring the need for new therapeutic combinations. […] We hypothesized that effective combinations would reduce MYC expression and enhance p16 activity. […] These preclinical data identify potentially useful drug combinations for evaluation in drug-resistant MM and reveal potential mechanisms of combined drug sensitivity.
Described herein is the primary MIPE qHTS used to cherrypick compounds. Validated compounds were then further tested for potential synergistic activiy.
[1] Peat TJ, Gaikwad SM, Dubois W, Gyabaah-Kessie N, Zhang S, Gorjifard S, Phyo Z, Andres M, Hughitt VK, Simpson RM, Miller MA, Girvin AT, Taylor A, Williams D, D'Antonio N, Zhang Y, Rajagopalan A, Flietner E, Wilson K, Zhang X, Shinn P, Klumpp-Thomas C, McKnight C, Itkin Z, Chen L, Kazandijian D, Zhang J, Michalowski AM, Simmons JK, Keats J, Thomas CJ, Mock BA. Drug combinations identified by high-throughput screening promote cell cycle transition and upregulate Smad pathways in myeloma. Cancer Lett. 2023 Aug 1;568:216284. doi: 10.1016/j.canlet.2023.216284. Epub 2023 Jun 24. PMID: 37356470; PMCID: PMC10408729.
SEQUENCE No. (e.g., 1, 2, 3, etc.); […] (e.g., Cells, Incubation, Reagent, etc.); VALUE and DESCRIPTION.
1; Cells; 5 uL; white, solid bottom 1536-well Greiner assay plate.
2; Compounds; 23 nL; Kalypsis pin tool (Wako USA) equipped with a 1536-well pin head to transfer to the assay plates.
3; Incubation; 48 hours; 37C incubation.
4; Reagent;5uL; CellTiter Glo (Promega).
5; Detector; 425V; Luminescence; Viewlux PerkinElmer.
NOTES (numbers refer to Sequence numbers above)
1. The cell-based screening methods employed in this study were like those previously published. Briefly, the corresponding myeloma cell lines were screened in 1,536-well plates with 500 cells, 5-uL per well for inhibition of cell viability (assessed by measuring ATP levels with CellTiterGlo).
2. NCATS MIPE 4.0 library of approved and investigational drugs were added using the Kalypsis pin tool. Wells treated with DMSO only for 100% viability and media only wells for 0% viability were used as controls.
3. The assay plates were covered and incubated for 48 hours in a 37C, 5% CO2 incubator with controlled humidity.
4. After 48 hours, CellTilter-GloTM luminescent substrate mix (Promega) reagent was added to the assay plate and plates we incubated for 5 min at room temperature.
5. Signal was measured as median relative luminescence units on a ViewLux (PerkinElmer) multiplate reader.
[1] Heske CM, Davis MI, Baumgart JT, Wilson K, Gormally MV, Chen L, Zhang X, Ceribelli M, Duveau DY, Guha R, Ferrer M, Arnaldez FI, Ji J, Tran HL, Zhang Y, Mendoza A, Helman LJ, Thomas CJ. Matrix Screen Identifies Synergistic Combination of PARP Inhibitors and Nicotinamide Phosphoribosyltransferase (NAMPT) Inhibitors in Ewing Sarcoma. Clin Cancer Res. 2017 Dec 1;23(23):7301-7311. doi: 10.1158/1078-0432.CCR-17-1121. Epub 2017 Sep 12. PMID: 28899971; PMCID: PMC6636827.
On to `O=C(Cc1ccc(-c2ccc(OCCN3CCOCC3)cc2)cn1)NCc1ccccc1`, for which the Potency is 18.7 nM (active).

On to `CC(C)c1cc(C(=O)N2Cc3ccc(CN4CCN(C)CC4)cc3C2)c(O)cc1O`, for which the Potency is 5260 nM (active).

As to `Cc1cc(Nc2cc(N3CCN(C)CC3)nc(C=Cc3ccccc3)n2)n[nH]1`, the Potency was 38200 nM (active).

On to `C=CC(=O)Nc1cccc(Oc2nc(Nc3ccc(N4CCN(C)CC4)cc3)ncc2Cl)c1`, for which the Potency was 5900 nM (active).

With `Cn1cc(-c2[nH]c3cc(NC(=O)[C@H](N)C4CCCCC4)cc4c3c2C=NNC4=O)cn1`, the Potency is 935 nM (active).

For the compound `Cn1c2ccccc2c2c3c(c4c5ccccc5n(CCC#N)c4c21)CNC3=O`, the Potency was 2090 nM (active).

For `CCCCCN(CCC12CC3CC(CC(C3)C1)C2)C(=O)NCCCc1ccncc1`, the Potency is 18700 nM (active).

`COc1ccc(-n2nc(C(N)=O)c3c2C(=O)N(c2ccc(N4CCCCC4=O)cc2)CC3)cc1`: the Potency entry is “inactive”.

With `CC(C)[C@H](C(=O)Nc1ccc(C(=O)NO)cc1)c1ccccc1`, the Potency is 1050 nM (active).

With `Cc1c(CN2CCN(S(C)(=O)=O)CC2)sc2c(N3CCOCC3)nc(-c3cnc(N)nc3)nc12`, the Potency was 1180 nM (active).

Regarding `CC(C)(C)c1cnc(CSc2cnc(NC(=O)C3CCNCC3)s2)o1`, the Potency was 469 nM (active).

On to `COc1cc2c(Oc3ccc(NC(=O)C4(C(=O)Nc5ccc(F)cc5)CC4)cc3F)ccnc2cc1OCCCN1CCOCC1`, for which the Potency was 16600 nM (active).

Turning to `CCCn1c(=O)c2[nH]c(-c3cnn(Cc4cccc(C(F)(F)F)c4)c3)nc2n(CC)c1=O`, the Potency entry is “inactive”.

For `CCC1=C[C@@H]2CN(C1)Cc1c([nH]c3ccccc13)[C@@](C(=O)OC)(c1cc3c(cc1OC)N(C)[C@@H]1[C@@](O)(C(=O)OC)[C@H](OC(C)=O)[C@]4(CC)C=CCN5CC[C@]31[C@@H]54)C2`, the Potency is 148 nM (active).

As to `Cc1coc2c1C(=O)C(=O)c1c-2ccc2c1CCCC2(C)C`, the Potency was 8330 nM (active).

Consider `NC(=O)c1c(OCc2c(F)cc(Br)cc2F)nsc1NC(=O)NCCCCN1CCCC1`, for which the Potency is 16600 nM (active).

For the compound `COc1cc2c(NC3CCN(C(C)C)CC3)nc(C3CCCCC3)nc2cc1OCCCN1CCCC1`, the Potency is 9350 nM (active).

Consider `C1Cc2[nH]nc(-c3nn[nH]n3)c2C1`, for which the Potency entry is “inactive”.

Consider `Cc1cc(C(=O)N2CCN(c3cccc(Cl)c3)CC2)n(-c2ccccc2)n1`, for which the Potency is 833 nM (active).

Consider `C[C@@H](Oc1cc(-c2cnn(C3CCNCC3)c2)cnc1N)c1c(Cl)ccc(F)c1Cl`, for which the Potency was 11800 nM (active).

On to `O=C(O)C1(Cc2cccc(Nc3nccs3)n2)CCC(Oc2cccc(Cl)c2F)CC1` (stereo not given), for which the Potency result was “inactive”.

Take `Cc1[nH]c2ccccc2c1CCNCc1ccc(C=CC(=O)NO)cc1`: the Potency was 105 nM (active).

Turning to `CC(NCc1ccc2c(c1)nc(NC(=O)c1ccc(-c3cn[nH]c3)s1)n2CC(C)(C)O)C(C)(C)C` (stereo not given), the Potency is 469 nM (active).

As for `O=C(Nc1ncc(-c2cc(C(F)F)nn2-c2c(Cl)cccc2Cl)s1)C1CC1`, the Potency was 469 nM (active).

As for `Cc1ccc(CN2CCNCC2)cc1NC(=O)CNc1ccc(F)c(F)c1`, the Potency entry was “inactive”.

`COc1cc(OC2CCN(C)CC2)ccc1Nc1ncc2c(n1)n(C1CCCC1)c(=O)n2C`: the Potency is 14800 nM (active).

In the case of `COc1cc2c(Oc3ccc(-c4cnc(Nc5ccc(F)cc5)n(C)c4=O)cc3F)ccnc2cc1OCCCN1CCOCC1`, the Potency was 14800 nM (active).

With `CC=C1NC(=O)[C@H]2CSSCCC=C[C@H](CC(=O)N[C@H](C(C)C)C(=O)N2)OC(=O)[C@H](C(C)C)NC1=O`, the Potency is 37.2 nM (active).

Turning to `CC(C)(C)OC(=O)Nc1ccc(-c2cc(C(=O)NCCCCCCC(=O)NO)no2)cc1`, the Potency is 3720 nM (active).

Consider `COc1ccc(F)c(F)c1C(=O)c1cnc(NC2CCN(S(C)(=O)=O)CC2)nc1N`, for which the Potency was 1870 nM (active).

As to `Cc1cc(Nc2ncnc3ccc(-c4ccc(CNCCS(C)(=O)=O)o4)cc23)ccc1Oc1ccn2ncnc2c1`, the Potency is 6620 nM (active).

Take `O=C(NC1CCNCC1)c1[nH]ncc1NC(=O)c1c(Cl)cccc1Cl`: the Potency was 1050 nM (active).

Regarding `COc1ccc2c(OCc3nnc4ccc(-c5ccccc5)nn34)ccnc2c1`, the Potency entry was “inactive”.

`CN(c1ncccc1CNc1nc(Nc2ccc3c(c2)CC(=O)N3)ncc1C(F)(F)F)S(C)(=O)=O`: the Potency was 5900 nM (active).

As for `Cc1ccc(-c2ncn(-c3ccc(Nc4nccc(-c5cccc(N6CCOCC6)c5)n4)cc3)n2)cn1`, the Potency is 105 nM (active).

Regarding `CC(O)C1C(=O)N2C(C(=O)O)=C(SC3CNC(C(=O)N(C)C)C3)C(C)C12` (stereo not given), the Potency entry is “inactive”.

As for `COc1ccc(C=Cc2cc(OC)c(OC)c(OC)c2)cc1O`, the Potency entry was “inactive”.

Consider `CC(C)c1cnn2c(NCc3ccccc3)cc(N[C@@H](CO)[C@H](O)CO)nc12`, for which the Potency is 296 nM (active).

Take `CC(C)(O)CCc1ccc(OCc2cc(-c3cccc(OC(F)F)c3)c3ncccc3c2)cc1`: the Potency was 20900 nM (active).

In the case of `CC[C@@]1(O)C(=O)OCc2c1cc1n(c2=O)Cc2cc3cc(O)ccc3nc2-1`, the Potency is 148 nM (active).

The values above are taken from PubChem BioAssay (NCATS).
